Assay results: PubChem BioAssay (NCATS)
Values joined by “and” are separate entries in the source; they are usually repeats but may differ in a detail not shown here. Identical values can stand only once. Results filed as inconclusive are left out. Where a structure was tested more than once in an assay, its records may differ in their call. Active and inactive are the calls of the source. The call rests on the fitted dose curve; in most records, active means well fitted cell-killing curve with a large enough effect in the repeat runs; inconclusive means weak or mixed curves; inactive means flat fitted curve, though single readings scatter.

assay: qHTS assay for small molecule agonists of the antioxidant response element (ARE) signaling pathway measured by Nrf2-dependant transcriptional activity - cell viability counter screen (AID 720653); conditions: ARE-bla HepG2 viability, CellTiter-Glo ATP luminescence, 16 h; max response: stronger effect = lower value
From the text: National Center for Advancing Translational Sciences [NCATS] NIH Chemical Genomics Center [NCGC] U.S. Environmental Protection Agency [EPA] National Institutes of Environmental Health Sciences [NIEHS] National Toxicology Program [NTP] Assay Overview: Oxidative stress has been implicated in the pathogenesis of a variety of diseases ranging from cancer to neurodegeneration. The antioxidant response element (ARE) signaling pathway plays an important role in the amelioration of oxidative stress. The CellSensor ARE-bla HepG2 cell line (Invitrogen) can be used for analyzing the Nrf2/antioxidant response signaling pathway. Nrf2 (NF-E2-related factor 2) and Nrf1 are transcription factors that bind to AREs and activate these genes. The CellSensor ARE-bla HepG2 cell line contains a beta-lactamase reporter gene under control of the Antioxidant Response Element (ARE) stably integrated into HepG2 cells. The activation of the report gene under culture conditions can be detected by fluorescence intensity. The cytotoxicity of the compounds against the ARE-bla HepG2 cell line was quantified by measuring the intracellular ATP content.
Assay Protocol Summary: ARE-bla HepG2 cells were dispensed at 2,000 cells/5 ul/well in 1536-well black wall/clear bottom plates using a Multidrop Combi (ThermoFisher Scientific, Waltham, MA) dispenser. After the assay plates were incubated at 37C/5% CO2 for 5 hrs, 23 nL of compounds dissolved in DMSO, positive controls or DMSO only was transferred to the assay plate by a pintool work station (Kalypsys, San Diego, CA). The plates were incubated at 37C/5% CO2 for 16 hrs. After 1 uL of LiveBLAzer B/G FRET substrate was added using a Flying Reagent Dispenser (FRD) (Aurora Discovery, San Diego, CA), the assay plates were incubated at room temperature for 2 hrs. The fluorescence intensity was measured by an Envision (PerkinElmer, Shelton, CT) plate reader. Cell viability using CellTiter Glo viability assay (Promega, Madison, WI) was also measured by adding 4 ul/well of CellTiter-Glo reagent into the same assay plate using a FRD. After 30 min incubation at room temperature, the luminescence intensity in the plates was measured using a ViewLux (PerkinElmer) plate reader.
On the % scale 0 is the no-effect control and ±100 the full control effect; potency means the concentration at half of the fitted maximal effect.

Compound | max response | Potency
COC(=O)N(OC)c1ccccc1COc1ccn(-c2ccc(Cl)cc2)n1 | -16.5% (inactive) | 
CCOP(OCC)OCC | -4.24% (inactive) | 
Brc1c(Br)c(Br)c(Br)c(Br)c1Br | 3.38% (inactive) | 
N#Cc1c[nH]cc1-c1cccc2c1OC(F)(F)O2 | -6.59% (inactive) | 
ClC1=C(Cl)C(Cl)(Cl)C(Cl)=C1Cl | -1.05% (inactive) | 35.5 µM (active)
COCC(=O)N(c1c(C)cccc1C)[C@H](C)C(=O)OC | -2.34% (inactive) | 
C=CCOC(=O)C(C)(C)OC(=O)c1cc(-n2c(=O)cc(C(F)(F)F)n(C)c2=O)ccc1Cl | -16.6% (inactive) | 
CCNc1nc(NC(C)C)nc(SC)n1 | 4.35% (inactive) | 
CS(=O)(=O)NC(=O)c1cc(Oc2ccc(C(F)(F)F)cc2Cl)ccc1[N+](=O)[O-] | -2.76% (inactive) | 
Cc1nc(N(C)C)nc(OC(=O)N(C)C)c1C | -25.3% (inactive) | 
COC[C@H](C)N(C(=O)CCl)c1c(C)csc1C | 0.25% (inactive) | 
CCOS(=O)(=O)OCC | -6.17% (inactive) | 
CCOP(=O)(OCC)SCSC(C)(C)C | 4.97% (inactive) | 
CC(C)(c1ccccc1)c1cc(-n2nc3ccccc3n2)c(O)c(C(C)(C)c2ccccc2)c1 | 4.77% (inactive) | 
C[N+]1(C)CCCCC1 | 4.82% (inactive) | 
Cc1cc(Cl)ccc1OC(C)C(=O)O (stereo not given) | -3.1% (inactive) | 
CCSCc1ccccc1OC(=O)NC | -3.42% (inactive) | 
CCCCCCCCCCCC#N | -0.799% (inactive) | 
CC(C)(C)OOC(C)(C)c1ccc(C(C)(C)OOC(C)(C)C)cc1 | -7.74% (inactive) | 
COP(=O)(OC)SCn1c(=O)oc2cc(Cl)cnc21 | -47.9% (inactive) | 

Compound | max response | Potency
Nc1c(Cl)c(F)nc(OCC(=O)O)c1Cl | 1.18% (inactive) | 
COc1ccc(C(O)(c2cncnc2)C2CC2)cc1 (stereo not given) | -13.4% (inactive) | 
O=Cc1cccc(Oc2ccccc2)c1 | 2.38% (inactive) | 
CCSCCSP(=O)(OC)OC | -6.91% (inactive) | 
C/C(=N\NC(=O)Nc1cc(F)cc(F)c1)c1ncccc1C(=O)O | -4.25% (inactive) and -0.19% (inactive) | 
CNC(=O)N(C)c1nc2ccccc2s1 | -8.17% (inactive) | 
COc1cc(OC)nc(Sc2cccc(Cl)c2C(=O)O)n1 | -2.11% (inactive) | 
Cc1c(F)c(F)c(COC(=O)C2C(/C=C(\Cl)C(F)(F)F)C2(C)C)c(F)c1F (stereo not given) | -20.4% (inactive) | 
CC(C)(C)N(NC(=O)c1ccc(Cl)cc1)C(=O)c1ccccc1 | -5.92% (inactive) | 
CC(C)C(C(=O)OC(C#N)c1cccc(Oc2ccccc2)c1)c1ccc(Cl)cc1 (stereo not given) | -14.8% (inactive) | 
CC(Oc1ccc(Cl)cc1Cl)C(=O)O (stereo not given) | 8.84% (inactive) | 
Cc1cc(Cl)ccc1N=CN(C)C | -12.3% (inactive) | 
CCNP(=S)(OC)O/C(C)=C/C(=O)OC(C)C (stereo not given) | -7.95% (inactive) | 
CC(C)(C)[C@@H](O)/C(=C\c1ccc(Cl)cc1Cl)n1cncn1 | 6.93% (inactive) | 
CNC(=O)/C=C(\C)OP(=O)(OC)OC | -10% (inactive) | 
CCC(C)(C)c1cc(-n2nc3ccccc3n2)c(O)c(C(C)(C)CC)c1 | -12.9% (inactive) | 
COc1cc(Cl)c(OC)cc1Cl | -1.62% (inactive) | 
CCNS(=O)(=O)C(F)(F)C(F)(F)C(F)(F)C(F)(F)C(F)(F)C(F)(F)C(F)(F)C(F)(F)F | -7.97% (inactive) | 
Clc1ccc([C@]2(Cn3cncn3)C[C@H](Br)CO2)c(Cl)c1 | -1.87% (inactive) and -2% (inactive) | 
